# CYP2C9 activ – CYP2C9 (human) activation; P11712; recombinant CYP2C9, luciferin-H conversion, luminescence; active compounds read high; factor 1 = untreated enzyme, 0 = blocked; activation factor at 5 µM; 96,000 compounds, 1.4% hits; AID 1024;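 active = activation factor of 2 or more for CYP2C9 at a 5 µM dose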;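 note: 0 = sulfaphenazole-blocked wells and 1 = vehicle-only wells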
# Target sequence (P11712 whole entry, looked up): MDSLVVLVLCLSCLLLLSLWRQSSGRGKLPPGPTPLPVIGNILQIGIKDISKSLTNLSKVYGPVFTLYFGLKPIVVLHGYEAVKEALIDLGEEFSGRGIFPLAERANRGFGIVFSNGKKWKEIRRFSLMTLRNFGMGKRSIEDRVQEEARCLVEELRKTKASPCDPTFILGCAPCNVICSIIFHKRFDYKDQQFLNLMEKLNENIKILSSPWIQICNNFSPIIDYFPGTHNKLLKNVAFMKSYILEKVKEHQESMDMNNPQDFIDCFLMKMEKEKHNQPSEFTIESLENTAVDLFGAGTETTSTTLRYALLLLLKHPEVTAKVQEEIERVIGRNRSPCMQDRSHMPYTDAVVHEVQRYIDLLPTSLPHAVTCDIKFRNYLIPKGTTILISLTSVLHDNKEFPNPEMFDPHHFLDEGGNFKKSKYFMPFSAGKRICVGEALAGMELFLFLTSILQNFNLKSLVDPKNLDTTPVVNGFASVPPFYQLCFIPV
# CYP2C9 inh – blocks human cytochrome P450 2C9. P11712. CYP2C9 Supersomes, luciferin-H conversion, luminescence. inhibition, % at 5 µM. 96,000 compounds, 20% hits. AID 777;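 active = blocking of liver enzyme CYP2C9 beyond about 50% at 5 µM, limit read from the data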
# CYP2C19 inhib – inhibitors of human CYP2C19. P33261. CYP2C19 Supersomes, luciferin-H EGE luminescence, 30 min. inhibition, % at 5 µM. 96,000 compounds, 21% hits;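 active = CYP2C19 inhibition above a set limit at 5 µM in the primary screen, cut at about 50% in these data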;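 note: plate controls were negative control wells for no effect and 2.5 mM tranylcypromine positive control for full effect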
# CYP2C19 activ – activators of human cytochrome P450 2C19; P33261; 96,000 tested, under 10 active; AID 1025; activation factor at 5 µM; recombinant CYP2C19, luciferin-H EGE luminescence; active compounds read high; 0 = fully inhibited enzyme, 1 = untreated enzyme;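 active = activation factor of at least 2 at 5 µM in the primary screen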;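 note: 0 = wells with 2.5 mM tranylcypromine and 1 = vehicle-only wells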
# PostGolgi yeast – growth inhibition of a yeast mutant, post-Golgi transport screen. inhibition, % at 10 µM. post-Golgi transport phenotypic cell assay. 98,000 compounds, 0.9% hits. AID 739;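 note: yeast cells grown in 1536-well plates; yeast grown about 18 h at 30C before absorbance read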
# PostGolgi ctrl – yeast control strain growth, post-Golgi counter-screen; inhibition, % at 10 µM; AID 738; efflux-deficient yeast background strain, growth absorbance A615, 16 h; 98,000 compounds, 5% hits
# The depositor's hits bear a star; x = not tested or not shown. Most compounds without a hit are left out; they make up all but 32% or so of the library. Cut-off read from the data, not from the text of the source, unless noted: active = inhibition above about 30%; inactive = the rest.
SMILES,CYP2C9 activ,CYP2C9 inh,CYP2C19 inhib,CYP2C19 activ,PostGolgi yeast,PostGolgi ctrl
CCc1ccc(NC(=O)CSC2=C(C#N)C(c3ccco3)C3=C(CCCC3=O)N2)cc1 (centres undefined),0.8,19,33,0.7,0,5
O=C(CSc1nnnn1-c1cccc2ccccc12)N1CCOCC1,2.9*,-195,13,0.9,-5,4
CCOC(=O)Cc1csc(NC(=O)COc2ccc(N(C)S(=O)(=O)c3ccc(C)cc3)cc2)n1,0.1,92*,92*,0.1,-6,-3
COc1cc(OC)nc(Oc2ccccc2C(=O)Oc2ccc(F)cc2Cl)n1,0.6,42,33,0.7,-1,29
O=C1CC(=O)N(CCc2ccccc2)C(=O)N1CCc1ccccc1,0.4,58*,3,1,8,12
O=S(=O)(Nc1cccc2ncccc12)c1cccs1,2.9*,-193,35,0.6,11,25
CCOc1ccc(C2C(C(=O)c3ccco3)=C(O)C(=O)N2CCCn2ccnc2)cc1 (centres undefined),0.5,49,6,0.9,-6,7
COc1ccc(OC)c(S(=O)(=O)N2CCN(c3c(C)cccc3C)CC2)c1,0,98*,50*,0.5,-2,29
Cc1ccc(S(=O)(=O)NC(CC(=O)O)c2ccco2)cc1 (centres undefined),1.1,-6,29,0.7,-1,5
O=C(NCc1ccccc1)c1ccc2nc(-c3ccco3)c(-c3ccco3)nc2c1,0.2,77*,36,0.6,3,13
O=C(c1cc(-c2ccccc2)nc2ccccc12)N1CCN(c2ccccn2)CC1,0.5,52*,37,0.6,-7,12
O=C(CSc1ncnc2c1oc1ccccc12)Nc1ccccc1F,0.8,20,-13,1.1,7,-4
O=C(NC1CCCc2ccccc21)C1CCN(C(=O)c2sccc2-n2cccc2)CC1 (centres undefined),0.6,39,15,0.8,-10,12
Cc1cc(-c2ccccc2)nc(Oc2cccc(C(F)(F)F)c2)c1S(C)(=O)=O,0.9,12,-4,1,-4,27
CCOC(=O)c1c(-c2ccc(C)o2)csc1NC(=O)CSc1nnc(C)s1,0,96*,88*,0.1,-6,23
COc1ccc(Cl)cc1NC(=O)CSc1nncn1-c1cccnc1,0.7,34,94*,0.1,0,-1
CCC(C)NC(=O)c1ccccc1NC(=O)Nc1ccccc1 (centres undefined),0.6,36,24,0.8,-10,7
O=C(c1ccccc1)N1CCN(C2CCCCCC2)CC1,1,-3,17,0.8,-11,6
COc1cc(OC)c(CN2CCN(c3ccc(F)cc3)CC2)cc1Br,0.9,11,78*,0.2,-4,9
CCCOC(=S)NC(=O)c1sc2ccccc2c1Cl,0.3,68*,10,0.9,-6,7
OC(COCc1ccccc1)CN1CCCC1 (centres undefined),0.9,6,-2,1,5,1
COc1ccccc1NC(=O)CSc1nnc(-c2ccco2)n1Cc1ccco1,0.2,77*,83*,0.2,-4,0
NC(=O)Nc1ccc(F)cc1,1,-3,-3,1,0,0
COC(=O)c1c(NC(=O)c2c(C)noc2C)sc2c1CCCCCC2,0.8,17,0,1,-6,8
Cn1c(=O)[nH]c(=O)c2c1nc(CN1CCN(c3cccc(Cl)c3)CC1)n2Cc1ccccc1Cl,0.3,73*,2,1,8,51*
SMILES,CYP2C9 activ,CYP2C9 inh,CYP2C19 inhib,CYP2C19 activ,PostGolgi yeast,PostGolgi ctrl
CCOC(=O)C(CC)n1nc(C)n2c(cc3sccc32)c1=O (centres undefined),0.5,50,31,0.7,x,x
COc1cccc(C(=O)NCCC2=CCCCC2)c1OC,0.7,29,100*,0,4,15
CCCn1c(SCC(=O)NCCc2ccc(Cl)cc2Cl)n[nH]c1=O,0.6,35,27,0.7,1,6
Cn1c(SCC(=O)c2ccccc2)nc2cccnc21,0.6,43,72*,0.3,5,28
c1coc(Cn2c(SCc3nc4ccccc4[nH]3)nnc2-c2cnccn2)c1,0.2,81*,67*,0.3,-6,-4
CSc1nc(NCc2ccco2)c2ccccc2n1,0.4,64*,64*,0.4,3,11
CC/C(=N\NC(=O)CSCc1ccc(Cl)cc1)c1ccc2c(c1)OCCO2,0.4,59*,78*,0.2,5,-5
